# This is one part of a sample in which hits are shown more often than they occur.
# TDP-43 rescue: qHTS of TDP-43 Inhibitors: NCGC Sytravon Library Screen; hit rate 0.45% among 45,000; yeast TDP-43 toxicity rescue, BacTiter-Glo growth, 24 h; Potency, µM (highest dose often 46.1 µM), most hits filed as activators; active = well fitted activation curve with a large enough effect; note: 0% is about no effect; nearly all actives have a fitted effect of over 55% in size
#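 TDP-43-expressing yeast, pregrown in raffinose, seeded at OD600 0.02 in galactose medium with compound for 24 hr at 30 deg C. Growth read by BacTiter-Glo luminescence, so rescue of toxicity appears as activation.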
# * hit, by the source's call; i = inactive. Potency is the fitted concentration of half-maximal effect.
SMILES,TDP-43 rescue
CCCc1cc(NCc2ccccn2)n2nc(C)c(-c3ccccc3)c2n1,i
COc1ccc(OC)c(CCNC(=O)C2=C(C)C(=O)OC23CCC(C)CC3)c1 (configuration not stated),i
COc1ccc(OC)c(NC(=O)CSC2=NN3CCCC(=O)N=C3S2)c1,i
CSc1cccc(NC(=O)C2C3C=CC4(O3)C2C(=O)N(CCN2CCOCC2)C4C(=O)NC2CCCCC2)c1 (configuration not stated),i
CC(C)Oc1ccc(CN2CCC(n3nccc3NC(=O)CCc3ccccc3)CC2)cc1,i
O=C(Nc1cccc(Cl)c1)N1Cc2ccccc2Oc2ncccc21,i
Cc1csc(NC(=S)NC(=O)c2ccccc2)n1,i
CCCCN(C(=O)C1CCCO1)c1c(N)n(CCC)c(=O)[nH]c1=O (configuration not stated),i
O=C(O)/C(=C\c1ccccc1OC(F)F)Sc1nnc(-c2ccc(F)cc2)o1,i
CCOC(=O)C1(CCCc2ccccc2)CCN(C(=O)CCCn2cncn2)CC1,i
O=C(Cc1ccccc1)Nc1ccc(F)cc1,i
Cc1cc(N(C)N)nc(NC(=O)NS(=O)(=O)c2ccccc2Cl)n1,i
O=C(Cc1cccs1)Nc1nc2ccccc2s1,16µM*
CC(C)Oc1ccc(C2CC(=O)N(c3cccc(/C=C/C(=O)O)c3)C2=O)cc1 (configuration not stated),i
COCc1ccc(C(=O)N2CCCC(C(=O)c3ccc(SC)cc3)C2)o1 (configuration not stated),i
CC(=O)N1CCN(C(=O)C2CCN(S(=O)(=O)c3ccccc3C(F)(F)F)CC2)CC1,i
CCCN(CC(=O)Nc1ccc(F)c(F)c1F)C(=O)c1ccc2c(c1)NC(=O)CS2,i
COC(=O)N/N=C/c1ccccc1OCCOc1ccc(OC)cc1,i
Cc1ccc(/C=C/C(=O)c2ccc(O)cc2)cc1,16µM*
Cc1c(/C=N\NC(=O)C2COc3ccccc3O2)c2ccccc2n1C (configuration not stated),i
NC(=O)N/N=C/c1coc2ccc3ccccc3c2c1=O,i
CNc1cncc(-c2ccccc2NC(C)=O)n1,i
N/C(=N\OC(=O)c1ccc(Cl)cc1[N+](=O)[O-])c1cccnc1,i
Cc1cc(C)c2oc(-c3ccc(NC(=O)COc4ccccc4C)cc3)nc2c1,i
O=C(NNC(=S)NC(=O)c1cccc([N+](=O)[O-])c1)c1ccc(Br)cc1,i
SMILES,TDP-43 rescue
CC(C)Cc1csc(NC(=O)c2ccc(F)cc2)c1C(=O)O,i
CNc1cncc(-c2ccccc2CO)n1,i
CN1CCN(c2oc(/C=C/c3ccc(F)cc3)nc2C#N)CC1,i
C/C(=C\C(=S)Nc1ccccc1)Nc1ccc2ccccc2c1,14µM*
COc1ccc(C(=O)NC(=S)NNC(=O)c2c(-c3ccccc3)noc2C)cc1OC,13µM*
CCCCNC(=O)C1(C)CCCCN1C(=O)c1cccc(OC(F)(F)F)c1 (configuration not stated),i
O=C(NCC1CCN(C(=O)c2c(F)c(F)c(F)c(F)c2F)CC1)c1c(F)c(F)c(F)c(F)c1F,18µM*
O=C(Cn1cc(C(F)(F)F)ccc1=O)N1CCCc2ccccc21,i
CCOc1ccc(CNC(=O)c2cnc(SC)nc2CC)cc1,i
Cc1ccc(-c2csc3nc[nH]c(=S)c23)cc1,14µM*
Cc1ccc(CNC(=O)C2CCCN(c3nnc(-n4c(C)ccc4C)s3)C2)cc1 (configuration not stated),i

# Source: PubChem BioAssay (National Center for Advancing Translational Sciences (NCATS))
